Laboratory results: the supplement of paper PMC10338343
± gives the standard deviation.

Tested on: EfPiwi piRISC loaded with piRNA #1 (26 nt)
Experiment: pre-steady-state target cleavage rate (min^-1); auxiliary factor: 500 nM Ephydatia muelleri Gtsf1; guide: piRNA #1 5'p-UGAGGUAGUAGGUUGUAUAGUAUCCA; MIWI and MILI are mouse PIWI proteins and EfPiwi is from a freshwater sponge; tags in brackets are library labels; higher = faster piRNA-guided slicing of the target
Experimental: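 Cleave-'n-Seq: a library of target RNAs (target site in constant flanks) at […] was incubated with 1 nM active freshwater sponge Ephydatia fluviatilis Piwi piRISC (synthetic 5'-monophosphorylated piRNA guide) with or without 500 nM EmGtsf1 at 33 °C for 1 min to 16 h. Uncleaved targets were sequenced and the pooled three trials fitted to a burst-and-steady-state model to give the pre-steady-state cleavage rate (min^-1). Sequence is the target site only. Fits with R² ≤ 0 are excluded.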

| Sequence | pre-steady-state target cleavage rate |
| --- | --- |
| GGAGACGAUACUAUACAUCCUACUACGUCA | 0.00318 ± 0.0012 |
| GGAGUGGAUAGUAUACAACCUACAACCUCA | 0.00254 ± 0.0017 |
| GGAGACGAUACUAAUCAACCUACUACCUCA | 0.0059 ± 0.0033 |
| GGAGACCUAACUAUACAAGCUACUACGUCA | 0.004 ± 0.0035 |
| GGAGACCAUACUAUACAAUCUACUACCUCA | 0.00847 ± 0.004 |
| GGAGACGAUACCAUACAACCUACUACCUCA | 0.124 ± 0.045 |
| GGAGAGGAUACUAUACUACCUUCUACCUCA | 0.00328 ± 0.0026 |
| GGAGACCAUCUAUACAACCUACUACCUCA | 0.00903 ± 0.0054 |
| GGAGACGAAACUAUACAACGUACUACCUCA | 0.00237 ± 0.0021 |
| GGAGACCUAACCAUACAACCUACUACCUCA | 0.0143 ± 0.0069 |
| GGAGAGGAUACAAUACAACCUUCUACCUCA | 0.00307 ± 0.0023 |
| GGAGUGGAUAGUAUACUACCUACUACCUCA | 0.00287 ± 0.0021 |
| GGAGAGGAUACUAUACAACCUAACUACCUCA | 0.00656 ± 0.0027 |
| GGAGACCAUACUAUACAACCUACGACCUCA | 0.00282 ± 0.0019 |
| GGAGAGGAUACUAUACAUCCUACUACCUGA | 0.00462 ± 0.002 |
| GGAGACCUAUCUAUACAACCUAGUACCUCA | 0.00361 ± 0.0027 |
| GGAGACCUAACUAUACAACCUACAACCUGA | 0.00402 ± 0.0029 |
| GGAGUGGAUACUAUUCAACCAACUACCUCA | 0.00404 ± 0.0021 |
| GGAGACGAUACUAUACAAGCUACAACCUCA | 0.00442 ± 0.0022 |
| GGAGCGGAUACUAUACAACCUACUACCUCA | 0.141 ± 0.048 |

| Sequence | pre-steady-state target cleavage rate |
| --- | --- |
| GGAGAGGAUACUAAUACAACCUACUACCUCA | 0.128 ± 0.048 |
| GGAGAGGAUAUAUACAACCUACUACCUCA | 0.00764 ± 0.0042 |
| GGAGACCAUACUAUACAACCUACUACCUCA [g2:g23:cont:t1A] | 0.0141 ± 0.0046 |
| GGAGUGGAUACAAUACAUCCUACUACCUCA | 0.00574 ± 0.0025 |
| GGAGAGGAUACUAUACAACCUACUUCCUCA | 0.00514 ± 0.0026 |
| GGAGAGGAUACUAUACAACCUACUGACCUCA | 0.00473 ± 0.002 |
| GGAGACCUUACUAUACAACCUACUACCAGA | 0.00482 ± 0.0036 |
| GGAGACCAUACUAUACAACGUACUACCUGA | 0.00457 ± 0.0027 |
| GGAGACGAUACUAUACAACCUACUACCUCG [g2:g24:cont:t1G] | 0.115 ± 0.037 |
| GGAGACCUUACUAAACAACCUACUACCUCA | 0.00463 ± 0.0036 |
| GGAGACCAUAGUAAACAACCUACUACCUCA | 0.00482 ± 0.0034 |
| GGAGAGGAUACUAUACAACGUACUUCCUCA | 0.00375 ± 0.0013 |
| GGAGUGGAUACUUUACAUCCUACUACCUCA | 0.0043 ± 0.0029 |
| GGAGUCGAUACUAUACAACGUACUACCUCA | 0.00501 ± 0.0019 |
| GGAGACGAUUCUAUUCAACCUACUACCUCA | 0.00706 ± 0.0046 |
| GGAGACCUAUGUAUACAACCUACUGACCUCA | < 0.0001 |
| GGAGACCUAACUAUACAAGCCUACUACCUCA | 0.00432 ± 0.0033 |
| GGAGACCUUACUAUACAAGCUACUACCUGA | 0.00346 ± 0.003 |
| GGAGACGAUAUCUAUACAACCUACUACCUCA | 0.00603 ± 0.0041 |
| GGAGAGCAUACUAAACAACCUACUACCUCA | 0.00417 ± 0.0033 |
